Values without a mark were called inactive. Records with an inconclusive call do not appear. The source made the active and inactive calls. Unless noted, the call rests on the fitted dose curve; in most records, active means well fitted curve in the direction sought with a large enough effect; inconclusive means small, poorly fitted or top-dose-only effect, or another doubt; inactive means no such curve, though single readings can be large; an effect the other way counts as inactive or inconclusive.

Among the data in PubChem BioAssay (NCATS) are Potency, activation and outcome values, retold here.

A short description of test [1]: Validation screen for small molecules that induce genotoxicity in human embryonic kidney (HEK293T) cells expressing luciferase-tagged ELG1 (AID 493106). Further: 0% is about no effect. Put shortly: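 Luminescence from an ELG1-luciferase fusion serves as the read-out, rising when genetic stress elevates ELG1 protein. HEK293T reporter cells (2,000 per well) received 23 nL compound, incubated 16 hr at 37 °C, then ONE-Glo for 30 min at room temperature.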

Test [2] addresses Thyrotropin-releasing hormone receptor (Homo sapiens) (UniProt P34981). The test can be described thus: qHTS for Small Molecule Agonists and Allosteric Enhancers of Human TRH Receptor: Validation Screen for Agonists (AID 493127;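 active means calcium activation more than 3 SD above the typical response in the agonist read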;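 further: intracellular calcium rise by fluo-8 fluorescence before TRH EC20 addition; 0% is about no effect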). To be noted: TRH receptor agonist cell assay; at 2 µM; hits give high values. The method, boiled down:
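Cells 2000/well, 10% FCS, 18 h 33.5C/5% CO2 → fluo-8 Ca dye, RT 30 min–1.5 h → FDSS baseline 10 × 1 s → compound added → 230 cycles (1 s/cycle) agonist mode. TRH controls.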
A general note: In qHTS, concentration-response curves come from the screen itself.

Test [3] can be described thus: qHTS for Inhibitors of Cell Surface uPA Generation: Validation Assay (AID 493164). Further: 0% is about no effect. Put shortly:
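RAW 264.7 cells (4000/well) were plated overnight, then exposed for 18 h at 37 C, 5% CO2 to compounds in a 7-point 1:5 titration (2.45 nM–38.3 uM final). Intracellular ATP was read by ATP-Lite luminescence.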

The nature of test [4]: Validation screen for small molecules that induce DNA re-replication in SW480 colon adenocarcinoma cells (AID 504364). Further: 0% is about no effect. Put shortly: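 250 cells/well; compound pinned in; 48 hr, 37 C, 5% CO2; Hoechst added, 40 min; nuclear fluorescence imaged, 405 ex / 500-530 em; re-replication scored as increase in high-intensity nuclei.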
For test [5], the target named is Peptidyl-prolyl cis-trans isomerase NIMA-interacting 1 (Homo sapiens) (UniProt Q13526). Kind of test: qHTS Validation Assay to Find Inhibitors of Pin1 (AID 504536; active means well fitted inhibition curve with a large enough effect in the polarisation, with a control signal flat, not every such curve was filed as active; the % refers to the polarisation; further: potency means the concentration at half of the fitted maximal effect). Put shortly: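 Fluorescence polarization competition: compounds (titration) displace HiFluor-488-labeled Pin1-1b peptide from Pin1 (0.3 uM final) in pH 7.5 HEPES buffer with DTT, 10 min at room temperature; %Activity normalized to no-enzyme wells, curves fitted.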

Test [6] addresses Phosphoglycerate kinase, glycosomal (Trypanosoma brucei brucei) (UniProt P07378). Kind of test: qHTS Validation Assay to Find Inhibitors of Phosphoglycerate Kinase (AID 504547). Further: potency means the concentration at half of the fitted maximal effect. Put shortly:
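Inhibition of the enzyme is judged by a Kinase-Glo Plus luminescent signal following a one-hour incubation at room temperature. Because 1,3-BPG is unstable, it is made in situ by GAPDH at 100nM final; no-PGK wells define the baseline.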

Test [7] concerns the target Ubiquitin carboxyl-terminal hydrolase 1 (Homo sapiens) (UniProt O94782). Kind of test: Inhibitors of USP1/UAF1: Pilot qHTS (AID 504865). Further: potency means the concentration at half of the fitted maximal effect; nearly all actives have a fitted effect of over 35% in size. The method, boiled down: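 USP1/UAF1 complex at 1 nM preincubated 15 min at room temperature with compound, then Ub-Rho substrate added at 150 nM final. Fluorescence (480/540 nm) read kinetically in 50 mM HEPES pH 7.8, 0.5 mM EDTA, 1 mM TCEP, 0.1 mg/ml BSA, 0.01% Tween-20.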

The target of test [8] is Voltage-gated inwardly rectifying potassium channel KCNH2 (Homo sapiens) (UniProt Q12809). Kind of test: qHTS Assay for Small Molecule Inhibitors of the Human hERG Channel Activity (AID 588834).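 Further: top concentration of the series differs between compounds; on the % scale 0 is the no-effect control and ±100 the full control effect; lower thallium flux fluorescence means stronger hERG block; nearly all actives have a fitted effect of over 50% in size.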 Put shortly:
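U2OS cells BacMam-transduced with hERG, 2000 cells/well, compound ~10 min at 37 °C before stimulation buffer. FluxOR thallium flux fluorescence read kinetically on FDSS; decrease indicates block; AC50 from Hill fits.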

Test [9] has as its target Glucagon-like peptide 1 receptor (Homo sapiens) (UniProt P43220). The test can be described thus: qHTS of GLP-1 Receptor Agonists: LOPAC Validation (AID 624148).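 Further: luminescence from a luciferase reporter switched on by cAMP; 0% is about no effect; higher luminescence signal means agonism.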 The method, boiled down: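 Agonism scored as increased luciferase luminescence driven by cAMP in HEK293 clones carrying GLP-1R. Cells settled 12 hours, received compound for 4-6 hr at 37 deg C, 5% CO2, and were read after 12 min detection reagent at RT.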

Test [10] can be described thus: qHTS of Nrf2 Activators: LOPAC Validation (AID 624149). Further: 0% is about no effect. Put shortly:
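Luminescence read-out of ARE-luciferase activation: AREc32_Fluc cells treated with compounds for 24 hr at 37 deg C, then lysed with Steady-Glo for 30 min at room temperature before reading.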

Test [11] is described as follows: HTS Assay for Allosteric Antagonists of the Human D2 Dopamine Receptor: Hit Validation in HTRF (AID 624455).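 Further: stable D1 dopamine receptor cell line scored for blocking the D1 response; on the % scale 0 is the no-effect control and ±100 the full control effect.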 The method, boiled down:
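First, antagonism was screened by calcium flux in a force-coupled, inducible Hek293 Trex D2 line challenged with EC80 dopamine. Hits then went into an HTRF assay in cells stably expressing D1, testing inhibition of the D1 response.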
In general terms: Time-resolved FRET reads energy transfer from a long-lived donor to a nearby acceptor.

Test [12] addresses Arylsulfatase A (Homo sapiens) (UniProt P15289). The test can be described thus: qHTS screen for enhancers of Arylsulfatase A (ASA1): LOPAC Validation Assay (AID 720538). Further: potency means the concentration at half of the fitted maximal effect. The method, boiled down:
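SV40-transformed fibroblasts from an MLD patient (ASA-I179S) were treated with compound for 48 h at 37 C. They were then lysed with 0.5 mM pNCS substrate (final) for 14 h at room temperature and stopped with NaOH; signal read by fluorescence (Ex 525/Em 598 nm), with increase denoting enhanced activity.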

Test [13] in a line: qHTS for compounds that reverse cellular toxicity of Amyloid beta (A-beta) peptide in yeast: LOPAC Validation Assay (AID 720559).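 Further: plate controls were DMSO for no effect and equimolar ferric chloride plus clioquinol rescue for full effect.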 Put shortly: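 Yeast expressing toxic A-beta grown with pinned compounds at 30 C for 48 hr. Growth measured as absorbance at 600 nm; data normalized to DMSO and to an equimolar FeCl3/clioquinol mixture as positive control.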
The nature of test [14]: qHTS for Activators of Parkin Expression: LOPAC Validation Assay (NLuc Reporter) (AID 720572;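 further: 0% = DMSO and 100% = positive control compound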). The method, boiled down:
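Parkin promoter-driven FLuc/NLuc neuronal reporter cells; 24 h plating, 7-pt dose response, 24 h at 37 C/5% CO2; FLuc then NanoLuc reagent, 10 min each, luminescence; DMSO/positive control normalized.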

Test [15] in a line: qHTS for Activators of Parkin Expression: LOPAC Validation Assay (FLuc Reporter) (AID 720573;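 further: 0% = DMSO and 100% = positive control compounds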). The method, boiled down:
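Neuronal cell line stably expressing FLuc/NLuc coincidence reporter under the Parkin promoter, 1,500 cells/well, dosed 24 h after seeding in 7-point series for 24 h at 37 C. FLuc luminescence read; normalized to DMSO and positive control (100%).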

For test [16], the target named is Hexokinase-4 (Homo sapiens) + Glucokinase regulatory protein (Homo sapiens) (UniProt P35557+Q14397). Kind of test: qHTS assay for inhibitors of recombinant human GCK-GKRP interaction: ADP-Glo assay (AID 743206).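 Further: plate controls were DMSO plus enzyme for no effect and no enzyme for full effect.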 The method, boiled down: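 GST-GCK and FLAG-GKRP (15 nM each in the dispensed mix, with 2 uM S6P) react with 0.4 mM ATP and 5 mM glucose (final) in Hepes pH 7.6 for 60 min at room temperature. ADP is measured by ADP-Glo luminescence.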

Test [17] is described as follows: Natriuretic polypeptide receptor (hNpr1) antagonism - Pilot counterscreen GloSensor control cell line (AID 1347045; calls by dose curve; further: potency means the concentration at half of the fitted maximal effect). The method, boiled down:
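Luminescence was read before and 20 min after adding 50 uM SNP, which stimulates soluble guanylyl cyclase. The HEK293 cells expressing the GloSensor cGMP sensor had been preloaded with 2% reagent for 2 h and treated with compound.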
(Counterscreens check selectivity or assay interference.)

Test [18] is described as follows: NS1 protein of Zika virus - qHTS assay to identify small molecule inhibitors in human HEK 293 cells (AID 1347053).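 Further: series mostly up to about 46 µM; plate controls were infected untreated cells for no effect and uninfected cells for full effect; nearly all actives have a fitted effect of over 55% in size.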 The method, boiled down: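 Inhibition of NS1 expression was scored in HEK 293 cells given compound 1 h ahead of MR766 virus (MOI = 0.5). Following 24 h at 37 C, two anti-NS1 antibodies generated a TR-FRET signal, scaled between uninfected and infected controls.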

The target in test [19] is T1, Tyrosine-protein phosphatase non-receptor type substrate 1 (Homo sapiens) + Leukocyte surface antigen CD47 (Homo sapiens) (UniProt P78324+Q08722). Kind of test: CD47-SIRPalpha protein protein interaction - LANCE assay qHTS validation (AID 1347057; active means well fitted curve in the direction sought with a large enough effect in the signal ratio, with a control signal flat, not every such curve was filed as active; the % refers to the signal ratio; further: series mostly up to about 38 µM; 0% is about no effect). The method, boiled down: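 First, His-tagged CD47 and Eu-labelled anti-His antibody met the compound for 30 min; next, site-specifically biotinylated SIRPalpha was added for 30 min; finally streptavidin-APC was added before reading the TR-FRET ratio.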

In test [20] the target is T1, Tyrosine-protein phosphatase non-receptor type substrate 1 (Homo sapiens) + Leukocyte surface antigen CD47 (Homo sapiens). Kind of test: CD47-SIRPalpha protein protein interaction - Alpha assay qHTS validation (AID 1347059). Put shortly:
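Binding is measured by AlphaScreen proximity: Ni-NTA acceptor beads capture His-CD47, streptavidin donor beads capture biotin-SIRPalpha. Each of three additions (SIRPalpha with compound, CD47, beads) incubates 30 min at room temperature protected from light.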

T1 sequence (P78324 whole entry, looked up): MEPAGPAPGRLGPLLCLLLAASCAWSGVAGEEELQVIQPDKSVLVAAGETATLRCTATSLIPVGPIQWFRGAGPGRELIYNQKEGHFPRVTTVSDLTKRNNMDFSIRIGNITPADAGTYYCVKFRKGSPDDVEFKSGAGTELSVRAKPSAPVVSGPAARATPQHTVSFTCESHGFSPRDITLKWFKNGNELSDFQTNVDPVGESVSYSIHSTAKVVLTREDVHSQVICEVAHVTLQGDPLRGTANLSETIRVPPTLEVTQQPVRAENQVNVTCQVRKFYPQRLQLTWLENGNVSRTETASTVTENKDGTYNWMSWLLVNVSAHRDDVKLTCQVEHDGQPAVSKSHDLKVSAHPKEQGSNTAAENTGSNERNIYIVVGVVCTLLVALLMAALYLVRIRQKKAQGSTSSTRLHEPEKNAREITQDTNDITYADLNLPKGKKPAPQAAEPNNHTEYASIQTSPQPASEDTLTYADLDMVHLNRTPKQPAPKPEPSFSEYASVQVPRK
T1 sequence (Q08722 whole entry, looked up): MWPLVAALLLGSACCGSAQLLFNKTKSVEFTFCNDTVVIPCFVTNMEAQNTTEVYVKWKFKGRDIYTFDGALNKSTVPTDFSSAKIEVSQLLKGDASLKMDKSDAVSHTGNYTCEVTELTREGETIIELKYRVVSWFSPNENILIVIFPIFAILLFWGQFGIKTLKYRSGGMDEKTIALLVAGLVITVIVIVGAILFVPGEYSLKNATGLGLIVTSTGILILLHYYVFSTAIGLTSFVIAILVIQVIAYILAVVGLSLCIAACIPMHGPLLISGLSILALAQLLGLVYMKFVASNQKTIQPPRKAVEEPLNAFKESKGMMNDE
Phosphoglycerate kinase, glycosomal (Trypanosoma brucei brucei), sequence (P07378 whole entry, looked up): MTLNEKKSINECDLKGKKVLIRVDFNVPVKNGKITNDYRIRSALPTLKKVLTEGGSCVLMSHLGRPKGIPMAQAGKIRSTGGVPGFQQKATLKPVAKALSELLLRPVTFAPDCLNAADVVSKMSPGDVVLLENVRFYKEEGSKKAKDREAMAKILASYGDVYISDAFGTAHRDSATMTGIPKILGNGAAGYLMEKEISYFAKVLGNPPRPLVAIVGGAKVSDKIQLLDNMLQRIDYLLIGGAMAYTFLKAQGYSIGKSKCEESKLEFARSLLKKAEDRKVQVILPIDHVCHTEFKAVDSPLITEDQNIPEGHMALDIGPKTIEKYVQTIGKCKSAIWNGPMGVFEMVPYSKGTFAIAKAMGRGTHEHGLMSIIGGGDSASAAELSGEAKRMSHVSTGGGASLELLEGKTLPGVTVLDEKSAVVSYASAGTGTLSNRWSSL
Arylsulfatase A (Homo sapiens), sequence (P15289 whole entry, looked up): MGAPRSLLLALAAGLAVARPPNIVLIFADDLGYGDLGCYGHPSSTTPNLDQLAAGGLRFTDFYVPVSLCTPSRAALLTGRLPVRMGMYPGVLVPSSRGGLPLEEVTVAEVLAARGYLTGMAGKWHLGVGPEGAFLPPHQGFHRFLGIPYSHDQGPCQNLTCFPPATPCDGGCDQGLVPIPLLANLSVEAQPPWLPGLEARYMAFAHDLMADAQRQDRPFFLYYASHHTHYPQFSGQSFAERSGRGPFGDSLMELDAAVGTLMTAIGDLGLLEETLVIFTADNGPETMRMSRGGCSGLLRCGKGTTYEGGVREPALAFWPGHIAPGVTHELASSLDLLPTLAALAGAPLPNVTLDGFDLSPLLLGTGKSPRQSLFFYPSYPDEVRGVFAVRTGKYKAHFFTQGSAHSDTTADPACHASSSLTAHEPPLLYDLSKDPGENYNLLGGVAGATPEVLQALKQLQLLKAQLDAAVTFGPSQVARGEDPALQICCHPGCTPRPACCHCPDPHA
Peptidyl-prolyl cis-trans isomerase NIMA-interacting 1 (Homo sapiens), sequence (Q13526 whole entry, looked up): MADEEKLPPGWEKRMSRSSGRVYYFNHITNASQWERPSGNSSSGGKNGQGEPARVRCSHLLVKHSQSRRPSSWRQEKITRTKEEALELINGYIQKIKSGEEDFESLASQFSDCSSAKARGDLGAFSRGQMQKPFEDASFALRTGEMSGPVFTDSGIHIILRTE
Hexokinase-4 (Homo sapiens) + Glucokinase regulatory protein (Homo sapiens), sequence (P35557 whole entry, looked up): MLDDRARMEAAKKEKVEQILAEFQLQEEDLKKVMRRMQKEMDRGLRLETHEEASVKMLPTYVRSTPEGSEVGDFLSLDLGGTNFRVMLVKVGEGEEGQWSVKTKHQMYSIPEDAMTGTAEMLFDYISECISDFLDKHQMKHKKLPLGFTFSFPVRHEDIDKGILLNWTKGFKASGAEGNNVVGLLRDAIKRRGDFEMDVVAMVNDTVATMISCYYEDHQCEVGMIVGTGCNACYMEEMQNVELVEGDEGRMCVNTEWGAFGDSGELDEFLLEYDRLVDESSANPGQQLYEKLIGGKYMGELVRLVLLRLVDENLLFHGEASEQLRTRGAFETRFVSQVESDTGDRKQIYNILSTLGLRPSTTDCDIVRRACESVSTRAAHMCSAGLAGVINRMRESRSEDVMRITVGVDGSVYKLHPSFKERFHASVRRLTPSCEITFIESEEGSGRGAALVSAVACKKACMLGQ
Hexokinase-4 (Homo sapiens) + Glucokinase regulatory protein (Homo sapiens), sequence (Q14397 whole entry, looked up): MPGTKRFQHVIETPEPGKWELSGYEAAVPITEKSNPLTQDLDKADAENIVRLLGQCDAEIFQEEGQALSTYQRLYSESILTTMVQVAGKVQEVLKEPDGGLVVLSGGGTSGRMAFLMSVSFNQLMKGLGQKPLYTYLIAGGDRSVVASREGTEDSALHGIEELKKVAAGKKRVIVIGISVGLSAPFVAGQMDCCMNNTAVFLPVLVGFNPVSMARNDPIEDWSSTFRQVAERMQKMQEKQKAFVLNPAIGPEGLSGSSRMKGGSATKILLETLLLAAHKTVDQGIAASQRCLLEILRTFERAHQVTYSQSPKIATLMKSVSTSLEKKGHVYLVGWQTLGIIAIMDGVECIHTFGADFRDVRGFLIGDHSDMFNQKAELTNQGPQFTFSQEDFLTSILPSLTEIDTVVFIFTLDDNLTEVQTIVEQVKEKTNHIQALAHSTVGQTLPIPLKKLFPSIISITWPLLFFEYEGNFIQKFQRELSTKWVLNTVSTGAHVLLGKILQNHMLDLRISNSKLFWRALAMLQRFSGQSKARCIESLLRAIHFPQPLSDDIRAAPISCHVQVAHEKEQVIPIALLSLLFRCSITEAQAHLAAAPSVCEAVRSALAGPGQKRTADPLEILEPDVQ
Glucagon-like peptide 1 receptor (Homo sapiens), sequence (P43220 whole entry, looked up): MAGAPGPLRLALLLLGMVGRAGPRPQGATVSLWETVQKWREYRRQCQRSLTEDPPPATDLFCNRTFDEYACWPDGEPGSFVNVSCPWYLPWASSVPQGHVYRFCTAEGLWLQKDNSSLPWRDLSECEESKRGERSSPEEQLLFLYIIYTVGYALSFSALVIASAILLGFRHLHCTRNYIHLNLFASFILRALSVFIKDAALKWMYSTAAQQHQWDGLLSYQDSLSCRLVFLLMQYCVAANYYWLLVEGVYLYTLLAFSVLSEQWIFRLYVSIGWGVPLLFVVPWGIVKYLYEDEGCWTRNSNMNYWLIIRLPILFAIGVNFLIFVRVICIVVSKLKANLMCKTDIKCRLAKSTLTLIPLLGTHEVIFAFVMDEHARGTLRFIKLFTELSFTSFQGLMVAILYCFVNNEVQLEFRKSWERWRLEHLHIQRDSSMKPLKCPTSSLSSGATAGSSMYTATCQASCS
Thyrotropin-releasing hormone receptor (Homo sapiens), sequence (P34981 whole entry, looked up): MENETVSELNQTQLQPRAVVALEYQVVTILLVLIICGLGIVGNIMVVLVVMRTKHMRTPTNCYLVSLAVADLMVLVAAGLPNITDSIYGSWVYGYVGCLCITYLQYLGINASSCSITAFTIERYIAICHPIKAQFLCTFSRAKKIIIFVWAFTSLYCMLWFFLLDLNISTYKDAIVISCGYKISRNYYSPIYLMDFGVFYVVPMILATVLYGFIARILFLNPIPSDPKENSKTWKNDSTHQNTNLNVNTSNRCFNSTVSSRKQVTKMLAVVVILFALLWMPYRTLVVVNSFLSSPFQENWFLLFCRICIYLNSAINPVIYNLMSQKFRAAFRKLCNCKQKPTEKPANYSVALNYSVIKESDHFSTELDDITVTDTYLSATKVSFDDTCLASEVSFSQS
Ubiquitin carboxyl-terminal hydrolase 1 (Homo sapiens), sequence (O94782 whole entry, looked up): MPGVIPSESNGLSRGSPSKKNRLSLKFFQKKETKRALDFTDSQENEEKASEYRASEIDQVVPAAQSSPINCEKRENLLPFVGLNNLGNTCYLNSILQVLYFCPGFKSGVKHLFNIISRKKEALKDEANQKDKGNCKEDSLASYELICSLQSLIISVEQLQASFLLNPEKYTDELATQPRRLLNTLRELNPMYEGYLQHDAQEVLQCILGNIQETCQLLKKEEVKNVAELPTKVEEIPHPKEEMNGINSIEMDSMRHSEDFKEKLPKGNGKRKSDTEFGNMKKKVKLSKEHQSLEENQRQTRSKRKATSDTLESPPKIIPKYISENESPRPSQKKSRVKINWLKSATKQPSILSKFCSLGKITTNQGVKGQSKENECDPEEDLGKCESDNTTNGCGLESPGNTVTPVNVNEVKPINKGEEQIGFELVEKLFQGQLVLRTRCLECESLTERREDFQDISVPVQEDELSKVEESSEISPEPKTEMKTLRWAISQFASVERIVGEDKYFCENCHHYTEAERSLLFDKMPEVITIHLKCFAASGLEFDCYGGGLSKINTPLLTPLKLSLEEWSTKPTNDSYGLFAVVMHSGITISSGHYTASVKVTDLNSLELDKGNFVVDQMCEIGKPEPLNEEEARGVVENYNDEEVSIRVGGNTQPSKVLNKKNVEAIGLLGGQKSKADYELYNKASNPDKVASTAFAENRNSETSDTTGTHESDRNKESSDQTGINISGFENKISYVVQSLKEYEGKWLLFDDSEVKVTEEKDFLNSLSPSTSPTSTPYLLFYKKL

For the compound `Nc1c(S(=O)(=O)O)cc(Nc2ccc(Nc3nc(Cl)nc(Nc4ccc(S(=O)(=O)O)cc4)n3)c(S(=O)(=O)O)c2)c2c1C(=O)c1ccccc1C2=O`, the Potency result in test [1], in test [8] and in test [15] was “inactive” each time. Also, the activation in test [2] is 1.5%. The compound was classed as inactive in test [3], in [4], in [9], in test [10], in test [11] and in test [13]. Also, the outcome in test [14], in test [16], in test [18] and in test [19] was inactive. Further, the Potency in test [5] was 2.39 µM (active); in test [6], 5.36 µM (active); in test [7], 6.31 µM (active); in [12], 26.9 µM (active); in test [17] it was 9.27 µM (active); in test [20], 11.7 µM (active).
